For some assays here: Entries with a potency or affinity are not part of this list.
Columns and labels:
Set-up in all cases: scale not given: direction of the effect not stated beside the values
[1] = target: Protein translocase subunit SecA (Escherichia coli (strain K12)) (UniProt P10408); experiment: Assay to Identify E. coli SecA ATPase Inhibitors; assay type: functional; settings: 30 µM
[2] = target: T1, Ubiquitin-activating enzyme e1, putative (Leishmania donovani (strain BPK282A1)) (UniProt E9BSI1); experiment: Leishmania donovani Ubiquitin Activating Enzyme (LdE1); assay type: functional; settings: 30 µM
T1 sequence (whole entry): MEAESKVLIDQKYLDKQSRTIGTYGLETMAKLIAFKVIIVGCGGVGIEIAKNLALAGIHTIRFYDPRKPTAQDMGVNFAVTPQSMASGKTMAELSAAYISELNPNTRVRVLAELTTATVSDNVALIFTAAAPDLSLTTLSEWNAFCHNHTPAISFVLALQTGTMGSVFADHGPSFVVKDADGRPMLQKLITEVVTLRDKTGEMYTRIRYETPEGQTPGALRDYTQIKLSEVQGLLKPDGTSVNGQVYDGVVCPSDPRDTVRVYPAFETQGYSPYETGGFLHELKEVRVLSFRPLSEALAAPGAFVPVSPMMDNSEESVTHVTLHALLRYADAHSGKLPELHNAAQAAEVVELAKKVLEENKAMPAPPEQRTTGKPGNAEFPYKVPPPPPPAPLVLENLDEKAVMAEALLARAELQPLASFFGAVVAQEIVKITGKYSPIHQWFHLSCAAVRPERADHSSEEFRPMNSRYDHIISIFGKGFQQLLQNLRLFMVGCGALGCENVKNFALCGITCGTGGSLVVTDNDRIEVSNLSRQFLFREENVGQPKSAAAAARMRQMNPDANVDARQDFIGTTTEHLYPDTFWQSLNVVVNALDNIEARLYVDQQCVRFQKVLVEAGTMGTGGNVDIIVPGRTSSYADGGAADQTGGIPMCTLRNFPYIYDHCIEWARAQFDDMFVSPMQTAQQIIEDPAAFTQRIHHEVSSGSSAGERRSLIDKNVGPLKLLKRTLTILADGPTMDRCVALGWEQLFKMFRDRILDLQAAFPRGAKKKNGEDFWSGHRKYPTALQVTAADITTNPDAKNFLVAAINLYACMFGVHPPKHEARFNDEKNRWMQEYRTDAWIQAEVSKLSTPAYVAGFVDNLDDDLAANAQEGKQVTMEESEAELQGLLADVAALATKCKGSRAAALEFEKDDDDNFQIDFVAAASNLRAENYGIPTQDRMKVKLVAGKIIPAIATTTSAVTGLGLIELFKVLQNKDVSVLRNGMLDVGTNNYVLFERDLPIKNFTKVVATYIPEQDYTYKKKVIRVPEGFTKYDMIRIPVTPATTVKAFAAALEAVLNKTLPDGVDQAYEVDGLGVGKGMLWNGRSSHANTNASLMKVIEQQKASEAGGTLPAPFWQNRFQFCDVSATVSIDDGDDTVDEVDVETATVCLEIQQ

[3] = target: AMP-activated protein kinase, AMPK (Homo sapiens) (UniProt P54646+O43741+P54619+Q9UGJ0+Q9Y478+Q13131+Q9UGI9); experiment: AMP-dependent Kinase enzyme assay. An in vitro enzyme assay that detects ADP turnover that is directly proportional to AMPK activity. This uses naive AMPK that is activated during the assay with MK-8722; assay type: functional; settings: 30 µM
[4] = target: Sialic acid-binding Ig-like lectin 9 (Homo sapiens) (UniProt Q9Y336); experiment: Hs-Siglec9 ALPHAscreen SOP 20170721; settings: 10 µM
Chain of Sialic acid-binding Ig-like lectin 9 (Homo sapiens) (Q9Y336 whole entry): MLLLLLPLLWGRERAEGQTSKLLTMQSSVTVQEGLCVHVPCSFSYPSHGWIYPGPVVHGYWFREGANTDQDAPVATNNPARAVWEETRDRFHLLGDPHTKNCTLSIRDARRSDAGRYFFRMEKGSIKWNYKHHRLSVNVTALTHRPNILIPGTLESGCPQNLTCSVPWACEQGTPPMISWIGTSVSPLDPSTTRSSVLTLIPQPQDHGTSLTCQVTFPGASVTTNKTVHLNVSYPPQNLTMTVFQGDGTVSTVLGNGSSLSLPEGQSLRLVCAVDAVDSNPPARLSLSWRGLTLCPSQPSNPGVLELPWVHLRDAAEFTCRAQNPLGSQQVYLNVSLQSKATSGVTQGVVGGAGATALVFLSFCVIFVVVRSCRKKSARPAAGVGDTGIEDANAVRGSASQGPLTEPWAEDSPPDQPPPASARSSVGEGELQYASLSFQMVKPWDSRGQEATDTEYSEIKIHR

Trypanosoma cruzi = experiment: Trypanosoma cruzi phosphomannomutase and mannose-1-phosphate guanylyltransferase assay; assay type: functional; settings: 10 µM
[5] = target: T2, Arginase-2, mitochondrial (Homo sapiens) (UniProt P78540); experiment: in vitro enzyme assay to detect the production of urea directly proportional to the activity of Arginase II; assay type: functional; settings: 33.3 µM; also: in the data most compounds retested in dose-response had high values
T2 sequence (whole entry): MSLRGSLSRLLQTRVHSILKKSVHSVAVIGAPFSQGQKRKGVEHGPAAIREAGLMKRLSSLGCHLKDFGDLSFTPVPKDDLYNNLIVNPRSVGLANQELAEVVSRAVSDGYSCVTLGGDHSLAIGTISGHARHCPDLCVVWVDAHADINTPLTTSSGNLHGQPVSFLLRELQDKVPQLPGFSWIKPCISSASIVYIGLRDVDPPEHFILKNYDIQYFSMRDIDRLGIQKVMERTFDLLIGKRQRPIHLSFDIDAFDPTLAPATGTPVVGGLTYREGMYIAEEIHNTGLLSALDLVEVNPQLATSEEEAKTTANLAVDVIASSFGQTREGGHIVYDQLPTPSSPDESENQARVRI

[6] = target: T3, Proteasome subunit beta (Trypanosoma cruzi) (UniProt O96673); experiment: Trypanosoma cruzi proteasome chymotrypsin-like activity (TcProtChymo) assay.; also: in the data most compounds retested in dose-response had high values; assay type: functional; settings: 9.37 µM
T3 sequence (whole entry): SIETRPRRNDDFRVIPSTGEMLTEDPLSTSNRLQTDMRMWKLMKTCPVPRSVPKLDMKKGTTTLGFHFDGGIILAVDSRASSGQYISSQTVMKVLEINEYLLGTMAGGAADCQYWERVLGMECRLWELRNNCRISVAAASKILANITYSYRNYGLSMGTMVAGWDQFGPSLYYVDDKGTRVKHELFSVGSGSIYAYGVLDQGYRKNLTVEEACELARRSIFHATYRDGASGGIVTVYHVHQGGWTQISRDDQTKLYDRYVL

Homo sapiens = species on record: Homo sapiens; experiment: To identify inhibition of the IFN signalling (Jak-Stat) pathway via expression of an eGFP reporter gene under the control of an IFN-stimulated response element (ISRE) containing MxA promoter.; assay type: functional; settings: 30 µM
[7] = target: T4, Tyrosyl-tRNA synthetase, putative (Trypanosoma cruzi (strain CL Brener)) (UniProt Q4DSP6); experiment: Trypanosoma cruzi tyrosyl tRNA synthetase (TcYRS) _High Tyrosine SOP; assay type: functional; settings: 30 µM; also: in the data most compounds retested in dose-response had high values
T4 sequence (whole entry): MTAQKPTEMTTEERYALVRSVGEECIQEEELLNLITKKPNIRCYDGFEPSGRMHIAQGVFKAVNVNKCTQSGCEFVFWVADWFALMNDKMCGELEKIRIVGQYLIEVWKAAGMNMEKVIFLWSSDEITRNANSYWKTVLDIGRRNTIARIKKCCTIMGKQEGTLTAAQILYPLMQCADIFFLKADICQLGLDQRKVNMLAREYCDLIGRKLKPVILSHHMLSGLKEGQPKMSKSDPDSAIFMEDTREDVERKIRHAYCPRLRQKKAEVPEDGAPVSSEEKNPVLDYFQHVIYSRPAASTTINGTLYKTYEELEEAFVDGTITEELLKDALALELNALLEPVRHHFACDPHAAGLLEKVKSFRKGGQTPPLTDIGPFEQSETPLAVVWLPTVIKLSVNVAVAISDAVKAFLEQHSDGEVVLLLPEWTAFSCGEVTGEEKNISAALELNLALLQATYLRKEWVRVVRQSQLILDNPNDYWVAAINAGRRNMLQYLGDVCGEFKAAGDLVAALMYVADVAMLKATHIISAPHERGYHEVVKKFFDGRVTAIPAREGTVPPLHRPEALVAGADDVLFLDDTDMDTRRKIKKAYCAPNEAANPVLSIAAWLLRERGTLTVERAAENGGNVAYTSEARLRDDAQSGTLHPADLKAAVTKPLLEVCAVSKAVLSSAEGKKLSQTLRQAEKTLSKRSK

[8] = target: T4, Tyrosyl-tRNA synthetase, putative (Trypanosoma cruzi (strain CL Brener)); experiment: Trypanosoma cruzi tyrosyl tRNA synthetase (TcYRS) SOP; assay type: functional; settings: 30 µM
[9] = target: Chromo domain-containing protein 1 (Saccharomyces cerevisiae (strain ATCC 204508 / S288c) (Baker's yeast)) (UniProt P32657); experiment: ScCHD-1 Enzyme Inhibition Assay; assay type: functional; settings: 30 µM; also: in the data most compounds retested in dose-response had high values
Chain of Chromo domain-containing protein 1 (Saccharomyces cerevisiae (strain ATCC 204508 / S288c) (Baker's yeast)) (P32657 whole entry, the tested form may be a part): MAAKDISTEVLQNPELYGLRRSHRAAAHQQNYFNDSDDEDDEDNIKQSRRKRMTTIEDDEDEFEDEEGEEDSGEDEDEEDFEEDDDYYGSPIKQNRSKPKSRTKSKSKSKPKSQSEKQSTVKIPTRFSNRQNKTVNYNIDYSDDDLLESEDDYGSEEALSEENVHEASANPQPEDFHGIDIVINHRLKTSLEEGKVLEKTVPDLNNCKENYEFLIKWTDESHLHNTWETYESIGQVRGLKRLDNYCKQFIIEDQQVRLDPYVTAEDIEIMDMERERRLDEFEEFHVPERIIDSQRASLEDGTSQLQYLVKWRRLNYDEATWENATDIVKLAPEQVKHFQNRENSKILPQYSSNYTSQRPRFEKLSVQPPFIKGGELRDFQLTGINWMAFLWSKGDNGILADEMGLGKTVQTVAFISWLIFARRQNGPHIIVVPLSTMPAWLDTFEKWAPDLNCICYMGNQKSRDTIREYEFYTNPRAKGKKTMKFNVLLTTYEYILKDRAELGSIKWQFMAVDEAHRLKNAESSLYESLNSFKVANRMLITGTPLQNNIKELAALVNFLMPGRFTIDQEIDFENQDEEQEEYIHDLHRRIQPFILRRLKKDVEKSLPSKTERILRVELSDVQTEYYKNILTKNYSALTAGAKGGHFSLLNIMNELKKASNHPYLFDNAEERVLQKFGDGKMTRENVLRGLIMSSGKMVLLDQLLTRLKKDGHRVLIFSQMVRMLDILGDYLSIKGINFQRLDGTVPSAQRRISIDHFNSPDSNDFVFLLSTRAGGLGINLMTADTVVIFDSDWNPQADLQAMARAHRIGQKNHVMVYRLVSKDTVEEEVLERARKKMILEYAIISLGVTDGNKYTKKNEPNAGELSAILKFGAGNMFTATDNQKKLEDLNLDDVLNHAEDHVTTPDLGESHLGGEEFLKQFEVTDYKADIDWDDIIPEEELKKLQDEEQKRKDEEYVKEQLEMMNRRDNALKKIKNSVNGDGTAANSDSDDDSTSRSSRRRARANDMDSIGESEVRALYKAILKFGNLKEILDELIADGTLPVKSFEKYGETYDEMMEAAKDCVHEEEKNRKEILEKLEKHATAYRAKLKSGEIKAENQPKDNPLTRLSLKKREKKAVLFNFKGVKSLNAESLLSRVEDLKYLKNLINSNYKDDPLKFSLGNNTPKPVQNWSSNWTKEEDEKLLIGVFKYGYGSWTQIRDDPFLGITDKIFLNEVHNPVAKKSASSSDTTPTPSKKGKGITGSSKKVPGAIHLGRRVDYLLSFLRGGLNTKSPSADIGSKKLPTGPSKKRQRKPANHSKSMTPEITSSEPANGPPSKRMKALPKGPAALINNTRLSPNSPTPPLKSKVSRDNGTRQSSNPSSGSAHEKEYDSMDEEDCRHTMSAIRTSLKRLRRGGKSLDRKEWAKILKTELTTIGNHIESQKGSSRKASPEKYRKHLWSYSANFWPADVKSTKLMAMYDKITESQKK

Chain of Protein translocase subunit SecA (Escherichia coli (strain K12)) (P10408 whole entry): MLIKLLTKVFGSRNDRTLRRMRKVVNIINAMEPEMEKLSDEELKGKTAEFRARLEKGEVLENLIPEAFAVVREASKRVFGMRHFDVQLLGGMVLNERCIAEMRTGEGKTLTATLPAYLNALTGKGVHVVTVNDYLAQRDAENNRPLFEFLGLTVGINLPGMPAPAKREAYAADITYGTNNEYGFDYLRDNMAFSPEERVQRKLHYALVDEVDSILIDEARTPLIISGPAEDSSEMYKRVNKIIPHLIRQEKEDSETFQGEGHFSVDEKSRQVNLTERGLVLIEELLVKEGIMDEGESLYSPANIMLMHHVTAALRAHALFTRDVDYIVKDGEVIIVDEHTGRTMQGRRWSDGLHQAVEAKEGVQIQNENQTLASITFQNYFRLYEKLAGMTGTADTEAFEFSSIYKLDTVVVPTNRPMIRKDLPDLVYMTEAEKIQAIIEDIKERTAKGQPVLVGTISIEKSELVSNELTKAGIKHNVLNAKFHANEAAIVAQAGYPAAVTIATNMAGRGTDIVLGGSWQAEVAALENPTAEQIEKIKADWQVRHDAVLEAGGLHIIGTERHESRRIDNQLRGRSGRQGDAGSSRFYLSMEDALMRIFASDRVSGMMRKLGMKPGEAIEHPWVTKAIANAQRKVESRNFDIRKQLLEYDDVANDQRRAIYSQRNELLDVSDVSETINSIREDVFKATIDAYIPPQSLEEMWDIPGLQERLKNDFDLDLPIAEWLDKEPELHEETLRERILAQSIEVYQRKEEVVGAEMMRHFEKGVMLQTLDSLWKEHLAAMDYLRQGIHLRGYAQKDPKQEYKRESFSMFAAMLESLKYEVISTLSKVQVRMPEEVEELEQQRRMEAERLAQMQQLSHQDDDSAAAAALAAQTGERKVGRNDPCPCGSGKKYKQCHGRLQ

| SMILES | Percent Effect [1] | Percent Effect [2] | Percent Effect [3] | Percent Effect [4] | Percent Effect (Trypanosoma cruzi) | Percent Effect [5] | Percent Effect [6] | Percent Effect (Homo sapiens) | Percent Effect [7] | Percent Effect [8] | Percent Effect [9] |
| --- | --- | --- | --- | --- | --- | --- | --- | --- | --- | --- | --- |
| CO[C@H]1CCN(S(=O)(=O)c2cn(C)cn2)[C@H]1Cc1cccnc1 | -3.74% | 8% | -3.32% | -5.55% | 6.37% | -49.6% | 7.86% | -0.203% | 3.12% | 15% | -9.19% |
| O=C(CN(Cc1ccccc1)CC1CCOCC1)Nc1nccs1 | -4.59% | 0% | 0.406% | 1.15% | -4.17% | 0.399% | 4.2% | -3.27% | 6.25% | 11.1% | -0.498% |
| CCc1nc(CN2CCCC(NCc3cnn(C(C)(C)C)c3)C2)no1 (configuration not stated) | -2.85% | 2.53% | -0.494% | 3.84% | -1.6% | -1.52% | 6.63% | 14.9% | -1.48% | -1.27% | -0.901% |
| CN(C)CC1CSCCCN1C(=O)c1ccc(C(C)(C)C)cc1 (configuration not stated) | 2.6% | 2.6% | 2.24% | 1.48% | -5.23% | 7.1% | 1.39% | 1.95% | 6.35% | 16.7% | -4.54% |
| O=C(CN1CCCC1Cn1cncn1)NC(C1CC1)C1CC1 (configuration not stated) | -1.42% | -1.39% | 2.21% | -0.594% | 2.04% | 1.32% | 10.9% | -11.5% | 3.16% | 0% | -1.96% |
| Cc1nnc2n1CCN(C(=O)COCCOc1ccccc1)C2 | -3.64% | -21.5% | 10% | 1.03% | -1.33% | 4.95% | 7.89% | 3.44% | 5.21% | 12.7% | -1.76% |
| O=C(NCc1ccccn1)[C@@H]1CCO[C@@H]2CCN(Cc3ccoc3)C[C@H]21 | -4.59% | 8.11% | 7.22% | -2.83% | -3.03% | 0.955% | 17.5% | 3.21% | 4.32% | 15.4% | -2.07% |
| Cc1cc(NC(=O)CCN2CCCC2Cn2cncn2)no1 (configuration not stated) | -6.97% | 8.86% | 1.01% | 2.13% | -0.718% | -2.8% | 14.9% | 2.3% | 4.17% | 10.1% | -27.3% |
| CC(=O)Nc1nc(C(=O)NCc2ccc(N3CCCCCC3)nc2)cs1 | -1.32% | 24.1% | 5.19% | -5.11% | -1.13% | -4.09% | 20.6% | 29.2% | 4.17% | 22.8% | -18.9% |
| CC(C)c1nnc2n1CC(CNCc1ccncc1)CC2 (configuration not stated) | -1.84% | 4.17% | -5.62% | -8.26% | -3.21% | 2.21% | 17% | -9.1% | 3.16% | -2.56% | -2.53% |
| CCN(C)c1ccc(C(=O)N(CCOC)Cc2ccccn2)cc1 | -4.29% | 21.3% | -3.55% | 21.4% | 7.89% | 38.5% | 15.2% | 20.7% | 6.01% | 21% | -5.22% |
| Cc1cc(C)n(CC2CN(CC(=O)NC3CCCC3)CCO2)n1 (configuration not stated) | -8.44% | 7.79% | 2.32% | -3.15% | -8.24% | -0.712% | 2.03% | 32.3% | 1.94% | 2.44% | -5.73% |
| CCc1ccc(CN2CCCC(CO)(CCOC)C2)cc1 (configuration not stated) | -2.06% | -5.41% | -3.48% | -7.57% | -4.79% | -6.7% | -0.258% | -5.11% | -1.07% | 1.24% | 1.15% |
| COc1ccc(NC(C)C(=O)N2CCN(Cc3ccccc3)CC2)cn1 (configuration not stated) | -0.598% | -2.74% | -258% | -6.68% | -0.783% | 3.18% | -6.21% | 4.99% | 1.07% | 0% | -0.618% |
| CC(C)Nc1nc2c(cc1C(=O)N(C)C)CCNCC2 | -4.01% | 16% | 4.22% | 9.77% | -0.772% | -24.6% | 5.47% | -7.58% | 0% | -7.5% | -4.61% |
| c1ccc2sc(CN3CCOC(Cn4cccn4)C3)nc2c1 (configuration not stated) | -6.08% | 5.41% | -3.49% | 1.12% | -4.06% | -2% | 0% | 24.4% | -0.493% | -8.64% | -0.731% |
| c1csc(-c2noc(CCCN3CCCC3Cn3cccn3)n2)c1 (configuration not stated) | -4.94% | -13.5% | -5.55% | 4.78% | 0.849% | -6.41% | -1.98% | 0.955% | 4.43% | 1.24% | -1.71% |
| Cc1cccc(-c2nc(CN(Cc3cccs3)CC3CCCO3)no2)c1 (configuration not stated) | -1.96% | -51.9% | 2.38% | -0.778% | 0.103% | 4.95% | 7.72% | 25.8% | -7.29% | -17.7% | -15.2% |
| CS(=O)(=O)N1CCC(C(=O)NCCNc2ncccn2)CC1 | -3.08% | 10.8% | 2.54% | -1.9% | 8.45% | -7.21% | 14.2% | 14.8% | 6.93% | 15.8% | -3.22% |
| Cc1cc(-c2cnn(CCNC(=O)c3cccnc3)c2C2CC2)on1 | -4.86% | 4.05% | 7.97% | 2.6% | -0.395% | -3.48% | -1.09% | 7.9% | 5.38% | 9.09% | 1.21% |
| FC(F)(F)C1CCCn2c(CNCc3ccsc3)nnc21 (configuration not stated) | -2.76% | 2.67% | -9.01% | 4.99% | 2.63% | 1.56% | 20.2% | -14.2% | 9.29% | 18.5% | -3.87% |
| CCc1ccc(OCC(O)CN2CCN(S(C)(=O)=O)CC2)cc1 (configuration not stated) | -7.02% | 7.79% | 3.94% | -12.9% | -6.56% | -3.58% | 3.96% | 16% | 0.952% | 2.35% | -21.6% |
